Sampled rows, rich in hits. Any-hit rate of the full collection: about 7.5%.
HCMV inh = qHTS Assay for inhibitors of the human cytomegalovirus (HCMV); 4.5% of 410,000 active; AID 1259415, 2018; HFF cells, HCMV-luciferase reporter, 72 h; active compounds read low; activity change, negative = inhibition, % at 57.5 µM; in the data active = activity change below about -60%; inconclusive = no clear call, values can overlap the other calls; inactive = above about -39%
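Inhibition of viral replication was scored as loss of reporter luminescence in HFFs infected with HCMV-luciferase (MOI 1 PFU/cell) for 72 h; compounds tested at 2 doses, normalized to buffer and Salinomycin controls.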
VACV Venus inh = qHTS for Stage-Specific Inhibitors of Vaccinia Orthopoxvirus: Venus Reporter Primary qHTS. 0.46% of 330,000 active. Potency, µM (highest dose often 36.5 µM), hits mostly inhibitors. Vaccinia virus Venus reporter expression, fluorescence. AID 720580, 2013; calls by dose curve; tested in A549 cells; note: nearly all actives have a fitted effect of over 30% in size
FMDV inh = High Throughput Screening for Foot and Mouth Disease Virus Antivirals; FMDV antiviral cell-based qHTS; AID 1159524, 2015; Potency, µM (highest dose often 57.9 µM), hits mostly inhibitors; 1.2% of 410,000 active; calls by dose curve; tested in HEK293T cells; note: read-out not given here; nearly all actives have a fitted effect of over 45% in size
HCV inh = qHTS Assay for Inhibitors of Hepatitis C Virus (HCV); 3.4% of 340,000 active; Potency, µM (top dose mostly 41.8 µM), usual class: inhibitors; Huh7.5.1 HCVcc-Cre infection, luciferase reporter, 44 h
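A cell-based infection assay in which seeded cells (1,000 per well) receive test compound after 4 h, are inoculated with HCVcc-Cre at approximately 0.5 moi, and are incubated 44 h before luminescence detection.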
Giardia FBPA inh-1 = qHTS Assay for Inhibitors of Fructose-1,6-bisphosphate Aldolase from Giardia Lamblia. purified Giardia FBPA. 0.71% of 290,000 active. Potency, µM (doses to about 59.6 µM), hits mostly inhibitors. A8B2U2; note: nearly all actives have a fitted effect of over 55% in size
Target sequence (A8B2U2 whole entry, looked up): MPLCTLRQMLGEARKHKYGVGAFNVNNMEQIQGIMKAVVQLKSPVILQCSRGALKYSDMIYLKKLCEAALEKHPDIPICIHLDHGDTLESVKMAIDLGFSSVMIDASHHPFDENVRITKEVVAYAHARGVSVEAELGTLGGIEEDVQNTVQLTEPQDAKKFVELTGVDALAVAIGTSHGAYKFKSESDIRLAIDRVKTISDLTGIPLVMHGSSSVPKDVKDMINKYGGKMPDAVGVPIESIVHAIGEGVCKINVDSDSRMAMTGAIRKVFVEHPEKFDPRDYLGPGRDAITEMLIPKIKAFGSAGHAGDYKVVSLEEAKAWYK
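40 nM FBPA preincubated 10 min at RT with compound (up to 57.5 uM final), then substrate plus GAPDH/TPI/NAD/arsenate coupling and diaphorase/resazurin added. Fluorescence read after 20 min at RT, 525/598 nm.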
Vaccinia mCherry = qHTS for Stage-Specific Inhibitors of Vaccinia Orthopoxvirus: mCherry Reporter Primary qHTS | AID 720579, 2013 | Potency, µM (highest dose often 36.5 µM), most hits filed as inhibitors | Vaccinia virus mCherry reporter infection, fluorescence | 0.63% of 310,000 active; calls by dose curve; tested in A549 cells; note: nearly all actives have a fitted effect of over 35% in size
Giardia growth = qHTS Assay for Inhibitors of Fructose-1,6-bisphosphate Aldolase from Giardia Lamblia: Giardia lamblia growth inhibition. 5% of 1,500 active. Potency, µM (doses to about 57.5 µM), hits mostly inhibitors. Giardia lamblia trophozoite growth inhibition. shares compounds with Giardia FBPA inh-1;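 note: trophozoites exposed to compound for 48 h at 37 °C; nearly all actives have a fitted effect of over 70% in size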
Mammalian tox = qHTS Assay for Inhibitors of Fructose-1,6-bisphosphate Aldolase from Giardia Lamblia: Mammalian cellular toxicity; shares compounds with Giardia FBPA inh-1; mammalian cell viability counter-screen, qHTS; Potency, µM (highest dose often 57.5 µM), hits mostly inhibitors; 4% of 1,500 active;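 note: Chinese hamster ovary cells used as mammalian cytotoxicity surrogate; viability measured as cellular ATP by luminescence; compound exposure lasted 48 h before reading; nearly all actives have a fitted effect of over 60% in size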
Giardia FBPA inh-2 = qHTS Assay for Inhibitors of Fructose-1,6-bisphosphate Aldolase from Giardia Lamblia: Primary screen confirmation | shares compounds with Giardia FBPA inh-1 | purified Giardia aldolase enzyme activity, qHTS | Potency, µM (doses to about 57.5 µM), actives largely listed as inhibitors | 5% of 1,500 active | AID 2787, 2010; note: nearly all actives have a fitted effect of over 45% in size
Rabbit aldolase = qHTS Assay for Inhibitors of Fructose-1,6-bisphosphate Aldolase from Giardia Lamblia: Rabbit FBPA Selectivity; 4% of 1,500 active; Potency, µM (series often up to 57.5 µM), usual class: inhibitors; shares compounds with Giardia FBPA inh-1; Rabbit muscle FBPA enzyme inhibition, selectivity counter-screen; AID 2794, 2010; note: nearly all actives have a fitted effect of over 60% in size
Target sequence (P00883 whole entry, looked up): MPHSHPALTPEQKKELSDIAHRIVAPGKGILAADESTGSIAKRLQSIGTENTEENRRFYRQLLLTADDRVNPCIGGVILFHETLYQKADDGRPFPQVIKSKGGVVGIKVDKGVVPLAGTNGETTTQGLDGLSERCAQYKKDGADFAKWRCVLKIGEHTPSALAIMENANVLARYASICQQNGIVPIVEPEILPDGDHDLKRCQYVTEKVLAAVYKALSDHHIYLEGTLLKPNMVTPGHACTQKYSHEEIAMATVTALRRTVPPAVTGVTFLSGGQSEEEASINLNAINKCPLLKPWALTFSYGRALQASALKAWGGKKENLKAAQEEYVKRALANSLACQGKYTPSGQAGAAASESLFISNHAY
GAPDH coupling = qHTS Assay for Inhibitors of Fructose-1,6-bisphosphate Aldolase from Giardia Lamblia: Coupling assay counterscreen confirmation | Potency, µM (top dose mostly 57.5 µM), hits mostly inhibitors | shares compounds with Giardia FBPA inh-1 | 6% of 1,500 active | GAPDH coupling enzyme counterscreen, biochemical, qHTS; note: nearly all actives have a fitted effect of over 55% in size
Large screens that a line does not name were inactive (follow-up assays come after a bar, where shown); [ ] = remark or other dose. Unless noted, calls come from the whole dose curve; as a rule, active = well fitted curve in the direction sought with a large enough effect; inconclusive = small, poorly fitted or top-dose-only effect, or another doubt; inactive = no such curve, though single readings can be large; an effect the other way counts as inactive or inconclusive.

COc1cc(OC)cc(C(=O)NCC(=O)N2CCN(c3ccc(O)cc3)CC2)c1	none
C[C@]12CC[C@@H]3[C@@H](CCC4=CC(=O)CC[C@@H]43)[C@@H]1CC[C@@H]2OC(=O)CCc1ccccc1	none (no result: HCMV inh, VACV Venus inh, FMDV inh, HCV inh, Vaccinia mCherry)
Cc1cccc(OCCSc2nc(N)cc(N)n2)c1	Giardia FBPA inh-1 15.8µM | Giardia growth inactive | Mammalian tox inactive | Giardia FBPA inh-2 inactive | Rabbit aldolase inactive | GAPDH coupling inactive
NC1=NN=C(N2N=C(c3ccc(Br)cc3)CC2(O)C(F)(F)F)n2ncnc2C1 (centres undefined)	HCMV inh inconclusive, Giardia FBPA inh-1 inconclusive | Giardia growth inactive | Mammalian tox inactive | Giardia FBPA inh-2 inactive | Rabbit aldolase inactive | GAPDH coupling inactive
Cc1c(CCO)c(=O)n2c([nH]c3ccccc32)c1C#N	Giardia FBPA inh-1 25.1µM (no result: VACV Venus inh, Vaccinia mCherry) | Giardia growth inactive | Mammalian tox inactive | Giardia FBPA inh-2 inactive | Rabbit aldolase inactive | GAPDH coupling inactive
COc1ccc(-c2csc(N(CCCN(C)C)C(=O)c3ccccc3F)n2)cc1	HCV inh inconclusive, Giardia FBPA inh-1 28.2µM (no result: VACV Venus inh, Vaccinia mCherry) | Giardia growth inactive | Mammalian tox inactive | Giardia FBPA inh-2 inactive | Rabbit aldolase inactive | GAPDH coupling inactive
C(=N\Nc1ccc2nncn2n1)/c1ccccn1	HCMV inh -87.4, VACV Venus inh inconclusive, Giardia FBPA inh-1 14.1µM, Vaccinia mCherry inconclusive | Giardia growth inactive | Mammalian tox inconclusive | Giardia FBPA inh-2 inactive | Rabbit aldolase inactive | GAPDH coupling inactive
O=C(NC[C@@H]1CCCO1)c1cccc2c1C(=O)c1ccc(N3CCOCC3)cc1S2(=O)=O	none (no result: Giardia FBPA inh-1)
Cc1ccc(/C=N/Nc2cn[nH]c(=O)n2)o1	HCMV inh inconclusive, Giardia FBPA inh-1 17.7µM | Giardia growth inactive[10.4 µM] | Mammalian tox inactive | Giardia FBPA inh-2 inactive | Rabbit aldolase inactive | GAPDH coupling inactive
O=C(c1cccc(C(F)(F)F)c1)C1CCCN(Cc2ccccc2O)C1 (centres undefined)	none
O=S(=O)(Nc1ccc(Cl)cc1)c1ccc(N2CCOCC2)c(NC(=S)NCCN2CCOCC2)c1	Giardia FBPA inh-1 5µM | Giardia growth inactive | Mammalian tox inactive | Giardia FBPA inh-2 inconclusive | Rabbit aldolase 39.8µM | GAPDH coupling 39.8µM
O=C(O)CC/C(=N/Nc1ncc(C(F)(F)F)cc1Cl)C(=O)O	Giardia FBPA inh-1 11.2µM | Giardia growth 15.8µM | Mammalian tox inactive | Giardia FBPA inh-2 inactive | Rabbit aldolase inactive | GAPDH coupling inactive
O=C(Cn1nc(-c2ccccc2Cl)ccc1=O)Nc1ccc(Br)cc1	none
CCN1CCN(C(=S)NC(=O)c2cc(OC)c(OC)c(OC)c2)CC1	none (no result: Giardia FBPA inh-1)
CCCCn1c(N)c(N(CCOC)C(=O)COC(=O)C(C)(C)Oc2ccc(Cl)cc2)c(=O)[nH]c1=O	none (no result: Giardia FBPA inh-1)
CCOC(=O)c1c(C)n(C)c2ccc(OCCN(C)C)cc12	none
COc1cccc(OC)c1OCCCCN1CCCC1	none (no result: Vaccinia mCherry)
C=CCNC(=S)/C(=C(\[O-])c1ccc(Cl)cc1)[n+]1ccccc1	Giardia FBPA inh-1 12.6µM | Giardia growth inactive | Mammalian tox inactive | Giardia FBPA inh-2 inactive | Rabbit aldolase inactive | GAPDH coupling inactive
CCN(CC(=O)Nc1c(F)cccc1F)C(=O)/C=C/c1cn(Cc2ccccc2)nc1-c1cccnc1	HCV inh inconclusive (no result: Giardia FBPA inh-1)
O=[N+]([O-])c1ccc(Sc2cccc[n+]2[O-])c2nonc12	HCMV inh -106.2, FMDV inh 6.31µM, HCV inh 10µM, Giardia FBPA inh-1 0.354µM, Vaccinia mCherry inconclusive | Giardia growth 2µM | Mammalian tox 2.24µM | Giardia FBPA inh-2 6.31µM | Rabbit aldolase 15.8µM | GAPDH coupling 6.31µM
COc1cc(C(=O)NC(=S)Nc2nccs2)cc(OC)c1OC	HCV inh inconclusive, Giardia FBPA inh-1 14.1µM | Giardia growth inconclusive | Mammalian tox inactive | Giardia FBPA inh-2 inactive | Rabbit aldolase inactive | GAPDH coupling inactive
CCN(Cc1nc2ccccc2c(=O)[nH]1)Cc1nc2ccsc2c(=O)[nH]1	Giardia FBPA inh-1 0.792µM | Giardia growth inactive | Mammalian tox inactive | Giardia FBPA inh-2 inactive | Rabbit aldolase inactive | GAPDH coupling inconclusive
COc1ccc(-c2cc(C)no2)cc1S(=O)(=O)N(C)c1cccc(C)c1	HCV inh inconclusive (no result: VACV Venus inh, Vaccinia mCherry)
CN1CCN(C(=S)c2ccc(Br)cc2)CC1	Giardia FBPA inh-1 15.8µM | Giardia growth inactive[10.4 µM] | Mammalian tox inactive | Giardia FBPA inh-2 inactive | Rabbit aldolase inconclusive | GAPDH coupling inconclusive
CCN(c1ccc(OC)cc1)S(=O)(=O)c1cc(-c2cc(C)no2)ccc1OC	HCV inh inconclusive (no result: VACV Venus inh, Giardia FBPA inh-1, Vaccinia mCherry)
CCC(C)[C@H](NC(=O)OC(C)(C)C)C(=O)NCC1CCC(C(=O)N[C@@H](Cc2ccccc2)C(=O)O)CC1 (some centres undefined)	none (no result: VACV Venus inh, Vaccinia mCherry)
Cc1sc2ncnc(NCc3ccco3)c2c1C	FMDV inh inconclusive, HCV inh inconclusive
O=c1cnnc(N/N=C/c2ccccn2)[nH]1	HCV inh 6.31µM, Giardia FBPA inh-1 0.792µM, Vaccinia mCherry 2.24µM | Giardia growth inactive | Mammalian tox inconclusive | Giardia FBPA inh-2 inactive | Rabbit aldolase inactive | GAPDH coupling inactive
Cc1ccc(C(=O)c2no[n+]([O-])c2C(=O)c2ccc(C)cc2)cc1	HCMV inh -98.5, FMDV inh inconclusive, HCV inh inconclusive, Giardia FBPA inh-1 15.8µM | Giardia growth inactive | Mammalian tox inactive | Giardia FBPA inh-2 inactive | Rabbit aldolase inconclusive | GAPDH coupling inactive
O=C(O)Cn1cnc2c(=S)nc[nH]c21	Giardia FBPA inh-1 3.54µM (no result: VACV Venus inh, Vaccinia mCherry) | Giardia growth inactive | Mammalian tox inactive | Giardia FBPA inh-2 inactive | Rabbit aldolase inactive | GAPDH coupling inactive
CC(=O)Nc1ccc(OCC(O)CN2CCN(S(=O)(=O)c3ccc(NC(C)=O)cc3)CC2)cc1 (centres undefined)	none (no result: VACV Venus inh, Vaccinia mCherry)
